In the supplement of paper PMC4466140:

Experiments:
Assay in all cases: SPOT peptide array binding signal intensity (averaged, normalized) (arbitrary units (background-subtracted, floor 0; scale differs between SH3 domains)); higher = stronger binding of the SH3 domain to the peptide
[1] = target: AgAbp1
Method in brief: (§1)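 E. coli BL21(DE3) was used to express GST-fused SH3 domains from four yeast species, which were then purified on glutathione Sepharose. These were incubated at 10 μg/ml in TBS-based blocking buffer overnight at 4°C on cellulose membranes carrying synthetic 15-mer peptides, in which cysteines were replaced by serines. Binding signal is the replicate average of normalized, background-subtracted spot intensity, in arbitrary units that differ between domains.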

[2] = target: AgBbc1
Method in brief: as §1

[3] = target: AgBem1-D1
Method in brief: as §1

[4] = target: AgBzz1-D1
Method in brief: as §1

[5] = target: AgBzz1-D2
Method in brief: as §1

[6] = target: AgCyk3
Method in brief: as §1

[7] = target: AgFus1
Method in brief: as §1

[8] = target: AgHof1
Method in brief: as §1

[9] = target: AgHse1
Method in brief: as §1

[10] = target: AgLsb1
Method in brief: as §1

[11] = target: AgLsb4
Method in brief: as §1

[12] = target: AgMyo5
Method in brief: as §1

[13] = target: AgNbp2
Method in brief: as §1

[14] = target: AgRvs167
Method in brief: as §1

[15] = target: AgSho1
Method in brief: as §1

[16] = target: AgSla1-D1-D2
Method in brief: as §1

[17] = target: AgSla1-D3
Method in brief: as §1

[18] = target: CaAbp1-D1
Method in brief: as §1

[19] = target: CaAbp1-D2
Method in brief: as §1

[20] = target: CaBbc1
Method in brief: as §1

[21] = target: CaBem1-D1
Method in brief: as §1

[22] = target: CaBzz1-D1
Method in brief: as §1

[23] = target: CaBzz1-D2
Method in brief: as §1

[24] = target: CaCyk3
Method in brief: as §1

[25] = target: CaFus1
Method in brief: as §1

[26] = target: CaHof1
Method in brief: as §1

[27] = target: CaHse1
Method in brief: as §1

[28] = target: CaLsb1
Method in brief: as §1

[29] = target: CaLsb4
Method in brief: as §1

[30] = target: CaMyo5
Method in brief: as §1

[31] = target: CaNbp2
Method in brief: as §1

[32] = target: CaRvs167
Method in brief: as §1

[33] = target: CaRvs167-3
Method in brief: as §1

[34] = target: CaSho1
Method in brief: as §1

[35] = target: CaSla1-D1-D2
Method in brief: as §1

[36] = target: CaSla1-D3
Method in brief: as §1

[37] = target: ScAbp1
Method in brief: as §1

[38] = target: ScBbc1
Method in brief: as §1

[39] = target: ScBem1-D1
Method in brief: as §1

[40] = target: ScBzz1-D1
Method in brief: as §1

[41] = target: ScBzz1-D2
Method in brief: as §1

[42] = target: ScCyk3
Method in brief: as §1

[43] = target: ScFus1
Method in brief: as §1

[44] = target: ScHof1
Method in brief: as §1

[45] = target: ScHse1
Method in brief: as §1

[46] = target: ScLsb1
Method in brief: as §1

[47] = target: ScLsb2
Method in brief: as §1

[48] = target: ScLsb3
Method in brief: as §1

[49] = target: ScLsb4
Method in brief: as §1

[50] = target: ScMyo3
Method in brief: as §1

[51] = target: ScMyo5
Method in brief: as §1

[52] = target: ScNbp2
Method in brief: as §1

[53] = target: ScPex13
Method in brief: as §1

[54] = target: ScRvs167
Method in brief: as §1

[55] = target: ScSho1
Method in brief: as §1

[56] = target: ScSla1-D1-D2
Method in brief: as §1

[57] = target: ScSla1-D3
Method in brief: as §1

[58] = target: SpAbp1-D1
Method in brief: as §1

[59] = target: SpBbc1
Method in brief: as §1

[60] = target: SpBzz1-D1
Method in brief: as §1

[61] = target: SpBzz1-D2
Method in brief: as §1

[62] = target: SpCyk3
Method in brief: as §1

[63] = target: SpHof1
Method in brief: as §1

[64] = target: SpHof1-2
Method in brief: as §1

[65] = target: SpHof1-3
Method in brief: as §1

[66] = target: SpHse1
Method in brief: as §1

[67] = target: SpLsb1
Method in brief: as §1

[68] = target: SpLsb4
Method in brief: as §1

[69] = target: SpMyo1
Method in brief: as §1

[70] = target: SpNbp2
Method in brief: as §1

[71] = target: SpPex13
Method in brief: as §1

[72] = target: SpRvs167
Method in brief: as §1

[73] = target: SpSla1-D1-D2
Method in brief: as §1

[74] = target: SpSla1-D3
Method in brief: as §1

PHNPSPFFPPPDFND
SPOT peptide array binding signal intensity [1]: ≤ 0
SPOT peptide array binding signal intensity [2]: 3
SPOT peptide array binding signal intensity [3]: 16.5
SPOT peptide array binding signal intensity [4]: 5
SPOT peptide array binding signal intensity [5]: 22
SPOT peptide array binding signal intensity [6]: ≤ 0
SPOT peptide array binding signal intensity [7]: ≤ 0
SPOT peptide array binding signal intensity [8]: ≤ 0
SPOT peptide array binding signal intensity [9]: 71
SPOT peptide array binding signal intensity [10]: 3
SPOT peptide array binding signal intensity [11]: ≤ 0
SPOT peptide array binding signal intensity [12]: 610
SPOT peptide array binding signal intensity [13]: 42
SPOT peptide array binding signal intensity [14]: 0.667
SPOT peptide array binding signal intensity [15]: ≤ 0
SPOT peptide array binding signal intensity [16]: ≤ 0
SPOT peptide array binding signal intensity [17]: ≤ 0
SPOT peptide array binding signal intensity [18]: 2
SPOT peptide array binding signal intensity [19]: 28
SPOT peptide array binding signal intensity [20]: 14
SPOT peptide array binding signal intensity [21]: ≤ 0
SPOT peptide array binding signal intensity [22]: 1.5
SPOT peptide array binding signal intensity [23]: 1.53e-05
SPOT peptide array binding signal intensity [24]: 1
SPOT peptide array binding signal intensity [25]: 32.5
SPOT peptide array binding signal intensity [26]: ≤ 0
SPOT peptide array binding signal intensity [27]: 2
SPOT peptide array binding signal intensity [28]: ≤ 0
SPOT peptide array binding signal intensity [29]: 28
SPOT peptide array binding signal intensity [30]: 112
SPOT peptide array binding signal intensity [31]: 40.5
SPOT peptide array binding signal intensity [32]: 0.333
SPOT peptide array binding signal intensity [33]: ≤ 0
SPOT peptide array binding signal intensity [34]: 7.5
SPOT peptide array binding signal intensity [35]: ≤ 0
SPOT peptide array binding signal intensity [36]: ≤ 0
SPOT peptide array binding signal intensity [37]: ≤ 0
SPOT peptide array binding signal intensity [38]: 0.5
SPOT peptide array binding signal intensity [39]: ≤ 0
SPOT peptide array binding signal intensity [40]: ≤ 0
SPOT peptide array binding signal intensity [41]: 10.5
SPOT peptide array binding signal intensity [42]: ≤ 0
SPOT peptide array binding signal intensity [43]: ≤ 0
SPOT peptide array binding signal intensity [44]: 0.25
SPOT peptide array binding signal intensity [45]: 5
SPOT peptide array binding signal intensity [46]: ≤ 0
SPOT peptide array binding signal intensity [47]: ≤ 0
SPOT peptide array binding signal intensity [48]: ≤ 0
SPOT peptide array binding signal intensity [49]: 1
SPOT peptide array binding signal intensity [50]: 920
SPOT peptide array binding signal intensity [51]: 613
SPOT peptide array binding signal intensity [52]: 5
SPOT peptide array binding signal intensity [53]: 512
SPOT peptide array binding signal intensity [54]: ≤ 0
SPOT peptide array binding signal intensity [55]: ≤ 0
SPOT peptide array binding signal intensity [56]: ≤ 0
SPOT peptide array binding signal intensity [57]: 3
SPOT peptide array binding signal intensity [58]: 5
SPOT peptide array binding signal intensity [59]: ≤ 0
SPOT peptide array binding signal intensity [60]: 30
SPOT peptide array binding signal intensity [61]: 1
SPOT peptide array binding signal intensity [62]: ≤ 0
SPOT peptide array binding signal intensity [63]: ≤ 0
SPOT peptide array binding signal intensity [64]: ≤ 0
SPOT peptide array binding signal intensity [65]: ≤ 0
SPOT peptide array binding signal intensity [66]: 69.8
SPOT peptide array binding signal intensity [67]: 18
SPOT peptide array binding signal intensity [68]: ≤ 0
SPOT peptide array binding signal intensity [69]: 118
SPOT peptide array binding signal intensity [70]: 3
SPOT peptide array binding signal intensity [71]: ≤ 0
SPOT peptide array binding signal intensity [72]: 3.33
SPOT peptide array binding signal intensity [73]: ≤ 0
SPOT peptide array binding signal intensity [74]: ≤ 0
